In all, about 83,000 compounds went through this assay and about 780 (0.94%) were called active.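 The calls were made as follows: active = mean inhibition of at least 50% with a set share of replicates also reaching that level; inconclusive = no clear call, values can overlap the other calls; inactive = the rest.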 For the sample, actives were picked, then their nearest neighbours and some compounds at random.
experiment: inhibitors of CD40-induced NF-kB signaling, primary screen, BL2 cells, luciferase reporter, single point (AID 1053188); conditions: CD40L-induced, 4 h, hits give high values; at 10 µM unless noted;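 also: 0% = neutral control wells and 100% = IKK inhibitor VII at 50 µM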

inhibition, active:
Cc1ccsc1C(=O)OCC(=O)c1cc(C)n(CC2CCCO2)c1C (stereo not drawn) 94%
Cc1ccc(/C=C/C(=O)OCC(=O)NCc2ccc(Cl)cc2)o1 50.7%
Cc1noc(C)c1S(=O)(=O)Nc1ccc2c(c1)C(=O)N([C@@H](C)CO)C[C@H](C)[C@@H](CN(C)C(=O)Nc1cccc3ccccc13)OCCCC[C@H](C)O2 48% [at 25 µM]
COc1cccc(CNCCc2c[nH]c3ccccc23)c1OCc1ccccc1F 70.6%
CC(=O)Nc1cccc(C(=O)OCC(=O)c2ccc3c(c2)OCO3)c1 90.8%
O=C(c1cc(-c2ccco2)nc2ccccc12)N(Cc1nnc(-c2ccc(Cl)cc2)o1)C1CC1 50.6%
N/C(=N\OC(=O)c1ccc([N+](=O)[O-])cc1)c1ccccn1 68.1%
N#C[C@@H]1N[C@@H](CO)[C@@H]1c1ccc(C#Cc2ccccc2F)cc1 -72.6% [at 25 µM]
Oc1c(Cl)cc(Cl)c(Cl)c1Cc1c(O)c(Cl)cc(Cl)c1Cl 90.9%

inhibition, inactive:
CC(=O)Oc1ccc(-c2cccc(C(=O)N3CCCCC3)c2)cc1 -16.5%
COc1ccc(C(=O)COC(=O)c2nn(C)c(=O)c3ccccc23)c(OC)c1 4.47%
Cc1ccc2cccc([N+](=O)[O-])c2n1 -0.702%
COc1ccccc1C(=O)NNC(=O)c1ccc(NC(=O)c2ccccc2)cc1 11.1%
Cc1cc2ccccc2n1CCC(=O)O 4.73%
Cc1ccc(NC(=O)c2ccco2)cc1 -36.5%
CCN1CCN(c2ccc(S(=O)(=O)N3CCCCC3)cc2NC(=O)c2cccc(NC(C)=O)c2)CC1 1.54%
COc1cccc(NC(=O)COC(=O)c2ccc3ccccc3n2)c1 -7.67%
COC(=O)C1=C(N)Oc2c(oc(CO)cc2=O)C1c1c(F)cccc1Cl (stereo not drawn) 1.5%
O=C(COC(=O)Cc1ccc([N+](=O)[O-])cc1)NC1CCCCCC1 2.86%
C=C(C)C[C@H]1CCn2cc(nn2)COCCNC1=O 4.24% [at 25 µM]
N#C[C@@H]1[C@@H](c2ccc(C#Cc3cccc(F)c3)cc2)[C@H](CO)N1C(=O)C1CCOCC1 -15.7% [at 25 µM]
CC(C)(C)NC(=O)NC(=O)COC(=O)Cc1ccc(Cl)cc1Cl 15.3%
NC(=O)COC(=O)c1sc2cc(F)ccc2c1Cl -6.93%
O=C(NC1CC1)c1ccc(-c2ccccc2)cc1 -88.4%
Cc1nnc(CN(C)Cc2cn[nH]c2-c2ccc(-c3ccccc3)cc2)o1 -39%
CCC(C)N(C(=O)COC(=O)c1nc(Cl)ccc1Cl)C1CCS(=O)(=O)C1 (stereo not drawn) 3.49%
Cc1cc(C(=O)Cn2cnc3cc([N+](=O)[O-])ccc3c2=O)c(C)n1CC1CCCO1 (stereo not drawn) 0.959%
Cc1cccc(CN2CCN(Cc3cnn(-c4ccccc4F)c3)CC2CCO)n1 (stereo not drawn) -1.95%
CCN(Cc1ccccc1)S(=O)(=O)c1cc2c3c(c1)CCN3C(=O)CC2 12.8%
Cc1onc(-c2ccccc2)c1-c1nnc(COC(=O)c2ccc(N(C)C)cc2)o1 27.4%
COc1ccc2c(C)cc(SCC(=O)NCC3CCCO3)nc2c1 (stereo not drawn) 1.77%
CCCNC(=O)C1CC(=O)N(c2ccc(OCc3ccccc3)cc2)C1 (stereo not drawn) -7.3%
COc1ccc(NC(=O)c2cc3nc(-c4ccccc4)cc(C)n3n2)cc1OC -3.33%
O=C(NCC1CCCO1)c1cc2c(s1)CCCC2 (stereo not drawn) -65.3%
O=C([C@@H]1[C@@H](CO)[C@@H]2Cn3c(ccc(C4=CCCCC4)c3=O)[C@H]1N2Cc1nccs1)N1CCCCC1 -4.97% [at 25 µM]
COC(=O)c1sc(NC(=O)COC(=O)C2CCC2)c(C(=O)OC)c1C 2.99%
Fc1ccc(-c2ccc(NCCN3CCOCC3)nn2)cc1 -11.3%
COc1ccc(C(=O)Nc2cc(C)ccc2NC(=O)COc2ccccc2)cc1 -29.7%
C/C=C/c1cccc(-c2nc(C(=O)NCCN3CCCC3)cc3c2[C@@H](CCO)N([S@](=O)C(C)(C)C)C3)c1 -2.95%
CC(OC(=O)C1CC(=O)N(Cc2ccccc2)C1)C(=O)Nc1ccccc1[N+](=O)[O-] (stereo not drawn) 7.76%
CCOC(=O)COc1nc(C)cc(C(F)(F)F)c1C#N 7.91%
CN(C)CCNC(=O)Nc1cccc(Cl)c1Cl 7.22%
CN(Cc1cccc2ncccc12)C(=O)CC1C(=O)NCCN1Cc1ccc(F)cc1 (stereo not drawn) -2.82%
O=C(NCCc1ccc(F)cc1)c1ccc(S(=O)(=O)N2CCCCC2)cc1 -1.19%
CC1Cc2ccccc2N1S(=O)(=O)c1cccc(C(=O)NCC(c2ccco2)N2CCCC2)c1 (stereo not drawn) 8.41%
CC(=O)c1cc(C#N)c(N2CCCCC2)nc1C 12.8%
COCCNC(=O)CSc1nc(N)c(NC(=O)c2ccco2)c(=O)[nH]1 6.02%
CN(C)CCCN(C(=O)c1ccc(S(=O)(=O)N2CCCCCC2)cc1)c1nc2cc3c(cc2s1)OCCO3 -0.778%
O=C(C[C@H]1C=C[C@@H](NC(=O)c2cnccn2)[C@H](CO)O1)NCc1ccccc1F 3.55% [at 25 µM]
CCC(=O)N1[C@@H](CO)[C@@H](c2ccc(C3=CCCC3)cc2)C12CN(C(=O)COC)C2 -9.07% [at 25 µM]
Cc1nnsc1C(=O)N/N=C/c1ccccc1Cl 25%
CC(C)C#Cc1ccc([C@@H]2[C@@H](C#N)N(C(=O)C3CC3)[C@@H]2CO)cc1 3.05% [at 25 µM]
CS(=O)(=O)N1[C@@H](C#N)[C@H](c2ccc(C#CC3CCCCC3)cc2)[C@@H]1CO -1.7%
O=C(COC(=O)c1ccc(F)cc1)Nc1ccc2c(c1)OCO2 -50.8%
COc1ccc(CN2CCC(c3nc4ccc(Cl)cc4[nH]3)CC2)cc1 7.72%
CCc1nnc(NC(=O)c2cccc(S(=O)(=O)N(C)c3ccc(OC)cc3)c2)s1 2.59%
C/C=C/c1ccc(C2[C@H]3CNC[C@@H]2N3CC2CCOCC2)cc1 (stereo partly drawn) 9.41%
N#C[C@@H]1[C@H](c2ccccc2)[C@H](CO)N1C(=O)CN1CCOCC1 -6.4% [at 25 µM]
